Data from PubChem BioAssay AID493166 (National Center for Advancing Translational Sciences (NCATS), 2011).
Active and inactive are the calls of the source. Entries that show only a call come without a potency. Calls follow the shape of the dose curve; as a rule, active = well fitted curve in the direction sought with a large enough effect; inactive = no such curve, though single readings can be large or run the other way.

experiment: Retest of LOPAC molecules that induce DNA re-replication in MCF 10A normal breast cells.; conditions: MCF 10A DNA re-replication, Hoechst nuclear intensity, 48 h; series mostly up to 45.1 µM
Excerpt: NIH Molecular Libraries Probe Production Network [MLPCN] NIH Chemical Genomics Center [NCGC] MLPCN Grant: Fast Track K99 CA136555 Assay Provider: Melvin DePamphilis, NICHD, NIH Assay Overview Eukaryotic cells normally restrict genome duplication to once per cell division. When this process is aberrant, DNA re-replication occurs when cells reinitiate DNA replication before the first round of replication is complete. DNA re-replication induces the DNA damage response, arrests cell proliferation, and triggers apoptosis. The cell cycle components cyclin A, Cdt-1, Cdc6 and geminin are critical regulators of this process and their misregulation results in DNA re-replication in normal and cancer cells. To identify compounds that induce re-replication in normal cells, an image-based assay was used to measure DNA content of nuclei, as detected by the fluorescent DNA binding dye, Hoechst. Cell nuclei were imaged by a fluorescence scanning plate imager and compounds that induce DNA re-replication were identified by the increase of nuclei with elevated fluorescence intensity.
Assay Protocol Summary For screening, 250 cells in 5 uL/well were dispensed into black clear 1536-well plates (Aurora) using a solenoid-based dispenser. Following transfer of 23 nL compound or DMSO vehicle by a pin tool, the plates were incubated 48 hr at 37 C and 5% CO2. After addition of 1 uL/well Hoescht stain, the plates were incubated 40 min at 37 C, 5% CO2 and total intensity of fluorescent objects (nuclei) were enumerated by an Acumen Explorer Ex3 (TTP LabTech) fluorescence scanning plate imager (405 nm excitation, 500-530 nm emission). Keywords: NIH Roadmap, MLPCN, MLI, MLSMR, qHTS, NCGC, DNA replication, cancer

SMILES	Potency
CC(C)NP(=O)(NC(C)C)OP(=O)(NC(C)C)NC(C)C	inactive
C=C(C)[C@H]1Cc2c(ccc3c2O[C@@H]2COc4cc(OC)c(OC)cc4[C@@H]2C3=O)O1	755 nM (active)
COc1cc2c(c(OC)c1OC)-c1ccc(OC)c(=O)cc1[C@@H](NC(C)=O)CC2	inactive
